These results are taken from PubChem BioAssay.

Unmarked numbers belong to inactive results.

The assay in a line: E. coli growth modulation, two-sided OD650, primary screen, E. coli filamentation project, strain DRC41, 24 h (AID 1093).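 Further: MC1000 strain lacking acrAB efflux and sulA so SOS filamentation is blocked; test concentration not given here.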 The following applies: OD650, 24 h, higher = more signal, called active from +8 up or from −8 down.
As to `C=CCOC(=O)[C@H]1[C@@H]2C(=O)O[C@@H](c3ccccc3)[C@@H](c3ccccc3)N2[C@@H](c2ccc(OCCOC(=O)[C@H]3C[C@H]4C(=O)N5CCC[C@H]5C(=O)N4[C@H]3c3ccc(O)cc3)cc2)[C@]12C(=O)Nc1ccccc12`, the z-score is -0.92.
Consider `COCCCN1C(=O)[C@@]2(c3ccc([N+](=O)[O-])cc3)CC(=O)N(C3CCCCC3)[C@@H]2c2ccc(CO)cc21`, for which the z-score was 0.56.
The figure for `CN(C)CCCCCCNC(=O)[C@@H]1C[C@@H]2C(=O)N[C@@H](CCCCN)C(=O)N2[C@@H]1c1cccc(OCCO)c1` is 0.0508.
For `CC(C)c1ccc(NN2C(C(O)C(c3ccccc3)c3ccccc3)C=CC3C(=O)N(c4ccccc4)C(=O)C32)cc1` (stereo unspecified), the z-score was -2.08.
Take `C=C(CCCC)C(=O)CC[C@@H](OC(=O)c1cccnc1)c1ccc(CO)o1`: the z-score was -0.211.
As to `O=C(NCc1ccccc1)[C@@]1(Cc2ccccc2)N=C(c2ccc(OCCCO)cc2)O[C@H]1c1ccccc1`, the z-score was 0.842.
`COCCOC(=O)N1C(=O)[C@@]2(c3cc(C#Cc4ccc(OC)cc4)ccc31)[C@H](c1ccccc1OCCO)N1[C@H](c3ccccc3)[C@H](c3ccccc3)OC(=O)[C@H]1[C@@H]2C(=O)N1CCN(c2ncccn2)CC1`: the z-score is 0.579.
As to `O=C1NC(=O)C2C1C=CC(C(O)Cc1ccccc1)N2Nc1ccc(Cl)cc1Cl` (stereo unspecified), the z-score was 0.177.
The value for `CCCCN1CC=CC23O[C@@H]4/C=C\CCC(C)OC(=O)C4[C@H]2C(=O)N(CCCCCO)[C@@H]3C1=O` (stereo partly specified) was 0.0029; that for `O=C1[C@H]2C=C(Br)[C@H](C[C@@H]2c2ccccc2)[C@@]12CO2` was -0.779; that for `CN1C(=O)C2C=CC(C(O)c3cccs3)N(Nc3ccccc3)C2C1=O` (stereo unspecified) was -1.32.
`COCCOC(=O)N1C(=O)[C@@]2(c3cc(C#CCCO)ccc31)[C@H](C(=O)Nc1nc3ccccc3s1)[C@H]1C(=O)O[C@H](c3ccccc3)[C@H](c3ccccc3)N1[C@@H]2c1ccc(OCCO)cc1`: the z-score is 0.176.
The value for `CC(C)(C)OC(=O)CC[C@@]12N=C(c3ccc(OCCCO)cc3)O[C@@H]1c1ccccc1N(CCS(=O)(=O)c1ccccc1)C2=O` was 1.68; that for `COC(=O)[C@@]1(Cc2ccccc2)[C@H]2c3cc(C(=O)N4CCCC4)n(Cc4nc5ccccc5[nH]4)c3C[C@H]2CN1C(=O)c1ccccc1` was 0.0607.
Turning to `O=C1OCCC/C=C\[C@H]2OC34C=CCN(Cn5nnc6ccccc65)C(=O)[C@H]3N(CCO)C(=O)[C@@H]4C12` (stereo partly specified), the z-score is 2.83.
The value for `COc1cc2c(cc1O)C(C1CC1)N(Cc1cc3c(cc1Br)OCO3)CC2` (stereo unspecified) was -1.91.
For `COCCOC(=O)N1C(=O)[C@@]2(c3cc(C#CC4=CCCCC4)ccc31)[C@H](C(=O)N1CCc3cc(OC)c(OC)cc3C1)[C@H]1C(=O)O[C@H](c3ccccc3)[C@H](c3ccccc3)N1[C@@H]2c1ccc(OCCO)cc1`, the z-score is -0.217.
Take `Cc1ccc(S[C@]2(C(=O)NC(C)C)CC(=O)N(Cc3ccccc3Cl)[C@@H]2c2ccc(CO)cc2I)cc1`: the z-score was 0.0987.
For `COCCOC(=O)N1C(=O)[C@@]2(c3cc(C#CC4=CCCCC4)ccc31)[C@H](C(N)=O)[C@H]1C(=O)O[C@H](c3ccccc3)[C@H](c3ccccc3)N1[C@@H]2c1ccc(OCCO)cc1`, the z-score is -0.385.
The figure for `O=C1C2C=CC(C(O)C(c3ccccc3)c3ccccc3)N(n3cnnc3)C2C(=O)N1Cc1ccccc1` (stereo unspecified) is -1.21.
The value for `CC(C)(C)OC(=O)CC[C@@]1(C(=O)NCCN2CCOCC2)N=C(c2ccc(OCCCO)cc2)O[C@@H]1c1ccccc1N=[N+]=[N-]` was -0.115; that for `CN(C)C(=O)[C@@]1(Cc2ccccc2)N=C(c2ccc(OCCCO)cc2)O[C@H]1c1ccccc1N=[N+]=[N-]` was 0.875.
The value for `Cc1ccc(S[C@]2(C(=O)NCC(F)(F)F)CC(=O)N(C(C)C)[C@@H]2c2ccc(CO)cc2I)cc1` was 0.0493; that for `CCOc1cc(C(O)C2C=CC3C(=O)N(c4ccccc4)C(=O)C3N2Nc2ccccc2)ccc1O` (stereo unspecified) was 0.374; that for `C=CCNC(=O)[C@H]1[C@@H]2C(=O)O[C@@H](c3ccccc3)[C@@H](c3ccccc3)N2[C@@H](c2ccc(OCCO)cc2)[C@]12C(=O)N(C(=O)OCCOC)c1ccccc12` was 0.909.
In the case of `C=CCN1C(=O)[C@@]2(O[C@@H](CCO)[C@H]([Si](C)(C)c3ccc(OC)cc3)[C@H]2C)c2cc(NC(=O)c3ccc(OC)cc3)ccc21`, the z-score is 0.702.
The figure for `C[C@]1(C(=O)NC2CC2)c2ccccc2C(=O)N(Cc2cc(C(F)(F)F)cc(C(F)(F)F)c2)[C@H]1c1ccc(CO)cc1` is 1.08.
Consider `CC(C)OC(=O)C=C1C[C@@H](c2ccccc2C(F)(F)F)O[C@@H](c2ccccc2C(F)(F)F)O1`, for which the z-score is -0.952.
For the compound `CC(C)(C)OC(=O)CC[C@]1(C(=O)O)N=C(c2ccc(OCCCO)cc2)O[C@H]1c1ccccc1N=[N+]=[N-]`, the z-score was -0.0096.
The figure for `O=C1OCC=C[C@H]2OC34C=CCN(c5ccc6ccccc6c5)C(=O)[C@H]3N(CCCCCCO)C(=O)[C@@H]4[C@@H]12` (stereo partly specified) is -0.133; for `COc1cc2c(cc1OC)CN(C(=O)[C@H]1[C@@H]3C(=O)O[C@@H](c4ccccc4)[C@@H](c4ccccc4)N3[C@@H](c3ccc(O)cc3)[C@]13C(=O)Nc1ccc(C#CCNC(N)=O)cc13)CC2` it is 0.395; for `C=CCC(OC(C)=O)[C@@H]1[C@@H](N(Cc2cccc3ccccc23)C(=O)c2ccc(-c3ccccc3)cc2)c2cc(OCCCO)ccc2N1C(=O)Cc1ccc(OC)cc1` (stereo partly specified) it is 0.457.
For the compound `COC(=O)c1c(CC[C@@H](CO)NC(=O)N2CCC[C@H]2Cn2cc(-c3ccccn3)nn2)oc(C(C)=O)c1C(=O)OC`, the z-score was 1.25.
The figure for `C=CCNC(=O)[C@@H]1[C@H]2C(=O)O[C@H](c3ccccc3)[C@H](c3ccccc3)N2[C@H](c2ccc(OCCO)cc2)[C@@]12C(=O)Nc1ccc(C#Cc3ccc(OC)cc3)cc12` is 0.838.
Regarding `CN1C(=O)C2C=CC(C(O)c3cc(C(F)(F)F)cc(C(F)(F)F)c3)N(N3CCCCC3)C2C1=O` (stereo unspecified), the z-score was -0.627.
The figure for `COCCOC(=O)N1C(=O)[C@@]2(c3cc(C#CCCO)ccc31)[C@H](C(=O)N1CCN(c3ncccn3)CC1)[C@H]1C(=O)O[C@H](c3ccccc3)[C@H](c3ccccc3)N1[C@@H]2c1ccccc1OCCO` is 1.84.
